In PubChem BioAssay (NCI):
About 83,000 compounds went through this panel and 20% of them were active in at least one assay; those are over-represented in the sample as a whole.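 Assay: single dose, 48 h. Readout: percent growth (0 = no net growth; negative = cell death). Active: <10.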 Values without a mark were called inactive. Activity calls are given as the source filed them.

Experiments:
Experiment in all cases: NCI-60 one-dose screen, 48 h (100 = growth as untreated, 0 = no growth, -100 = all killed)
Details in all cases: 10 µM unless noted
[1] = system: SR leukemia
[2] = system: RPMI-8226 leukemia
[3] = system: OVCAR-8 ovarian
[4] = system: OVCAR-4 ovarian
[5] = system: SK-OV-3 ovarian
[6] = system: IGROV1 ovarian
[7] = system: OVCAR-3 ovarian
[8] = system: HS 578T breast
[9] = system: NCI/ADR-RES ovarian
[10] = system: OVCAR-5 ovarian

`COc1ccc(-c2nc3ccccn3c2/C=C/C(=O)c2cc(OC)c(OC)c(OC)c2)cc1` was tested, and the growth [1] was 18.8%, the growth [2] was 29.8% and the growth [3] was 30.6%. The growth [4] was 56.5%, the growth [5] was 62.8% and the growth [6] was 61.6%. For the same molecule, the growth [7] was 51.2%.

With `c1ccc(-c2oc3ccccc3c2-c2ccccc2)cc1` the growth [1] was 57.3%, the growth [2] was 107% and the growth [3] was 102%. The growth [4] was 96.7%, the growth [5] was 101% and the growth [6] was 87.8%. The growth [8] was 110% and the growth [9] was 110%.

Molecule `Cn1cc(-c2ccc3nc(-c4ccc(CC(=O)Nc5cc(C(C)(C)C)no5)cc4)cnc3c2)cn1` has a growth [1] of 15.2% [30 µM], a growth [3] of 31.5% [30 µM] and a growth [10] of 44.8% [30 µM]. For the same molecule, the growth [4] was 28.7% [30 µM], the growth [5] was 11.2% [30 µM] and the growth [6] was -2.97% [30 µM] (active). The growth [7] was 29.6% [30 µM], the growth [8] was 21.9% [30 µM] and the growth [9] was 19.8% [30 µM].

With `Cc1nc(Nc2ccc(N)cc2)c2ccccc2n1` the growth [1] was 56.8%, the growth [3] was 95.3% and the growth [10] was 100%. It also gave a growth [4] of 91.2%, a growth [5] of 113% and a growth [6] of 92.7%. For the same molecule, the growth [7] was 101%, the growth [8] was 104% and the growth [9] was 93.6%.

`O=[N+]([O-])c1ccc(-c2cc3c(Nc4ccc(Sc5nc6ccccc6s5)c(Cl)c4)ncnc3s2)cc1` gave a growth [1] of 38.7%, a growth [3] of 23.5% and a growth [10] of 49.9%. For the same molecule, the growth [4] was 35.2%, the growth [5] was 37.1% and the growth [6] was 43.8%. It also gave a growth [7] of 14.7%, a growth [8] of 87.8% and a growth [9] of 60.3%.

With `CC(=O)Nc1ccc(-c2cc3c(NCc4ccc(F)cc4)ncnc3s2)cc1` the growth [1] was 77.2%, the growth [3] was 26.9% and the growth [10] was 78.1%. It also gave a growth [4] of 44.5%, a growth [5] of 69.5% and a growth [6] of 61.1%. For the same molecule, the growth [7] was 81.6%, the growth [8] was 70.3% and the growth [9] was 69.4%.

For `O=C1/C(=C/c2ccc([N+](=O)[O-])cc2)COc2ccc(O)c(O)c21`, the growth [1] was -1.74% (active), the growth [3] was 14.2% and the growth [10] was -68.6% (active). For the same molecule, the growth [4] was 6.56% (active), the growth [5] was 89.2% and the growth [6] was -40% (active). For the same molecule, the growth [7] was -88.2% (active), the growth [8] was 4.58% (active) and the growth [9] was 11.1%.

In the case of `O=[N+]([O-])c1ccc(-c2cc3c(Nc4ccc(Cl)c(C(F)(F)F)c4)ncnc3s2)cc1`, the growth [1] is reported as 17%, the growth [3] is reported as 10.1% and the growth [10] is reported as 26.6%. The growth [4] was 11.1%, the growth [5] was -11.5% (active) and the growth [6] was 38%. The growth [7] was 5.57% (active), the growth [8] was 37.9% and the growth [9] was 2.94% (active).

`Clc1ccc(/C=C/c2nc(Nc3ccc(Cl)cc3)c3ccccc3n2)cc1` gave a growth [1] of 104%, a growth [3] of 102% and a growth [10] of 106%. It also gave a growth [4] of 112%, a growth [5] of 96.6% and a growth [6] of 78.2%. It also gave a growth [7] of 106%, a growth [8] of 103% and a growth [9] of 103%.

`CCOC(=O)c1cnn2c(-c3ccc(Cl)cc3)nc(NCc3ccccc3)nc12` gave a growth [1] of 44.5%, a growth [3] of 30.5% and a growth [10] of 100%. For the same molecule, the growth [4] was 5.61% (active), the growth [5] was 112% and the growth [6] was 64.8%. The growth [7] was 29.9%, the growth [8] was 79.5% and the growth [9] was 26.3%.

In the case of `CC/C=C/[C@@H]1C=C[C@@H]2CCC[C@H]2[C@@H]1CC[C@H](O)[C@H](C)N`, the growth [1] is reported as -40.1% (active), the growth [2] is reported as -50.2% (active) and the growth [10] is reported as -29% (active). For the same molecule, the growth [4] was 32.8%, the growth [5] was -15.9% (active) and the growth [6] was 1.42% (active). For the same molecule, the growth [7] was -64.8% (active), the growth [8] was -44.3% (active) and the growth [9] was -33.4% (active).

With `COc1ccc(/C(C)=C(\c2ccc(Cl)cc2)c2ccc(OCCN3CCCCC3)cc2)cc1F` the growth [1] was -25.2% (active), the growth [3] was 59.5% and the growth [10] was 51.5%. The growth [4] was 29.1%, the growth [5] was 63% and the growth [6] was 46.2%. For the same molecule, the growth [7] was 51%, the growth [8] was 35% and the growth [9] was 63%.

With `C=C1C(=O)O[C@H]2[C@H]1CC/C(COC(=O)/C=C\C(=O)NCc1ccc(Cn3c(=O)sn(-c4ccc(Cl)cc4)c3=O)cc1)=C\CC[C@@]1(C)O[C@@H]21` the growth [1] was -46.3% (active), the growth [3] was -12% (active) and the growth [10] was -86.2% (active). The growth [4] was -78.4% (active), the growth [5] was 52.4% and the growth [6] was -99.5% (active). The growth [7] was -97.6% (active), the growth [8] was -18.2% (active) and the growth [9] was -6.62% (active).

For `Cn1ccnc1C(=O)/C=C/c1ccc(C(=O)Nc2ccc(S(F)(F)(F)(F)F)cc2)cc1`, the growth [1] was 1.8% (active), the growth [3] was 9.86% (active) and the growth [10] was 10.2%. It also gave a growth [4] of 33.5%, a growth [5] of 61.2% and a growth [6] of 22.3%. For the same molecule, the growth [7] was 2.9% (active), the growth [8] was 23.5% and the growth [9] was 5.47% (active).

Work on `COc1ccc(/C=C2\COc3ccc(O)c(O)c3C2=O)c(OC)c1` yielded a growth [1] of 18.9%, a growth [3] of 41.5% and a growth [10] of 74.1%. The growth [4] was 47.3%, the growth [5] was 72.7% and the growth [6] was 31.3%. The growth [7] was 29.4%, the growth [8] was 65.5% and the growth [9] was 57.8%.

Work on `CCCCN(Cc1ccc(C(=O)NO)cc1)C(=O)Nc1ccc(OCCCCCCCCCn2cc(CCCCC(=O)N[C@H](C(=O)N3C[C@H](O)C[C@H]3C(=O)NCc3ccc(-c4scnc4C)cc3)C(C)(C)C)nn2)cc1` yielded a growth [1] of 12.9%, a growth [3] of 50.3% and a growth [10] of 96.8%. For the same molecule, the growth [4] was 49.3%, the growth [5] was 53.9% and the growth [6] was 16.8%. For the same molecule, the growth [7] was 3.45% (active), the growth [8] was 40.8% and the growth [9] was 97.3%.

For `O=C1CSC(c2ccc(O)cc2)N1c1nnc(Cn2cnnc2)o1` (stereo not drawn), the growth [1] was 3.17% (active), the growth [2] was 62% and the growth [10] was 96.1%. The growth [4] was 88.6%, the growth [5] was 112% and the growth [7] was 15.2%. It also gave a growth [8] of 64.7% and a growth [9] of 92.2%.

Molecule `OC(COc1cccc2ccccc12)CN1CCN(c2ccccc2)CC1` (stereo not drawn) has a growth [1] of 130%, a growth [3] of 100% and a growth [10] of 102%. The growth [4] was 91.9%, the growth [5] was 93.7% and the growth [6] was 122%. For the same molecule, the growth [7] was 105%, the growth [8] was 107% and the growth [9] was 98%.

For `COc1ccc(-c2nnc(SCC(=O)NC3=NN=C(c4ccccc4)CS3)o2)cc1`, the growth [1] was 86.6%, the growth [3] was 83% and the growth [10] was 102%. For the same molecule, the growth [4] was 100%, the growth [5] was 93.5% and the growth [6] was 108%. For the same molecule, the growth [7] was 107%, the growth [8] was 97.3% and the growth [9] was 104%.

With `O=C1/C(=C/c2ccccc2[N+](=O)[O-])COc2ccc(O)c(O)c21` the growth [1] was 3.56% (active), the growth [3] was 10.3% and the growth [10] was -33% (active). The growth [4] was 2.9% (active), the growth [5] was 40.8% and the growth [6] was -6.14% (active). The growth [7] was -63.2% (active), the growth [8] was -0.42% (active) and the growth [9] was 5.96% (active).

For `CC[C@]1(O)C[C@H]2CN(CCc3c([nH]c4ccccc34)[C@@](C(=O)OC)(c3cc4c(cc3OC)N(C=O)[C@H]3[C@@](O)(C(=O)OC)[C@H](OC(C)=O)[C@]5(CC)C=CCN6CC[C@]43[C@@H]65)C2)C1`, the growth [1] was 9.82% (active), the growth [2] was -5.85% (active) and the growth [10] was -47.6% (active). For the same molecule, the growth [4] was 49.2%, the growth [5] was -7.88% (active) and the growth [6] was 4.04% (active). The growth [7] was -41.4% (active) and the growth [9] was -62.6% (active).

Molecule `O=C(O)c1ccccc1C(=O)Nc1ccc(Cl)cc1` has a growth [1] of 80.4%, a growth [3] of 87.7% and a growth [10] of 103%. The growth [4] was 110%, the growth [5] was 109% and the growth [6] was 102%. The growth [7] was 110%, the growth [8] was 132% and the growth [9] was 104%.

`CCCCC1COc2cccc3c(SCC(=O)N(C)c4cccc(Cl)c4)cc[n+]1c23` (stereo not drawn) showed a growth [1] of 100%, a growth [3] of 118% and a growth [10] of 109%. For the same molecule, the growth [4] was 129%, the growth [5] was 108% and the growth [6] was 112%. The growth [7] was 121%, the growth [8] was 109% and the growth [9] was 111%.

For `C=C1C(=O)O[C@H]2[C@H]1CC/C(COC(=O)/C=C\C(=O)NCc1ccc(Cn3c(=O)sn(-c4ccc(OC)cc4)c3=O)cc1)=C\CC[C@@]1(C)O[C@@H]21`, the growth [1] was -27.3% (active), the growth [3] was 4.05% (active) and the growth [10] was -86.8% (active). The growth [4] was -77% (active), the growth [5] was 61.4% and the growth [6] was -97.3% (active). The growth [7] was -88.6% (active), the growth [8] was -21.3% (active) and the growth [9] was -16% (active).

Molecule `COc1ccc(/C=C2\COc3ccc(O)cc3C2=O)c(OC)c1` has a growth [1] of 19.5%, a growth [3] of 63.3% and a growth [10] of 94.3%. It also gave a growth [4] of 96.1%, a growth [5] of 58% and a growth [6] of 67.3%. It also gave a growth [7] of 27%, a growth [8] of 66% and a growth [9] of 33%.

In the case of `Clc1ccc(-c2nnc(Cn3ccnc3)o2)cc1`, the growth [1] is reported as 94.3%, the growth [2] is reported as 112% and the growth [10] is reported as 96.2%. The growth [4] was 102%, the growth [5] was 107% and the growth [6] was 108%. For the same molecule, the growth [7] was 116%, the growth [8] was 95.1% and the growth [9] was 106%.

For `CCCc1cc(=O)oc2c3c(c4c(c12)OC(C)(C)C=C4)O[C@@H](C)[C@H](C)C3=O`, the growth [1] was 65.4%, the growth [2] was 56.1% and the growth [10] was -19.4% (active). For the same molecule, the growth [4] was 67.8%, the growth [5] was 92.3% and the growth [6] was 74.8%. The growth [9] was 0.517% (active).

In the case of `CC(C)(C)N1CC(OC(N)=O)C1`, the growth [1] is reported as 128%, the growth [3] is reported as 84.9% and the growth [10] is reported as 110%. The growth [4] was 101%, the growth [5] was 113% and the growth [6] was 110%. The growth [7] was 120%, the growth [8] was 116% and the growth [9] was 117%.

In the case of `O=C1CSC(c2ccccc2Cl)N1c1nnc(Cn2cnnc2)o1` (stereo not drawn), the growth [1] is reported as -23.1% (active), the growth [2] is reported as 55.1% and the growth [10] is reported as 63%. It also gave a growth [4] of 68.6%, a growth [5] of 49% and a growth [6] of 74.7%. The growth [7] was 44.1%, the growth [8] was 82.3% and the growth [9] was 8.38% (active).

In the case of `COc1ccc(OC)c(/C=C2\COc3ccc(O)cc3C2=O)c1`, the growth [1] is reported as 11.8%, the growth [3] is reported as 100% and the growth [10] is reported as 98.7%. It also gave a growth [4] of 117%, a growth [5] of 102% and a growth [6] of 97.9%. It also gave a growth [7] of 102%, a growth [8] of 95.6% and a growth [9] of 100%.
